The results in this text go back to the OligoGym collection.
Further: reference of the scale not given here.

For one assay, the target named is CDH2. The assay can be described thus: pooled miR-30 sensor sort-seq; sequence = guide strand. The settings on record: shRNA.
TTGACCACGGTGACTAACCCGT had a sensor-assay potency score (higher = more potent) of -0.441.

In the case of TATTATCTCTTACATCATCTTC, the sensor-assay potency score (higher = more potent) is -0.354. The same measure, in the same setting: under TTCATAGTCAAACACTAACAGG stands -1.55; under TAGTCAAACACTAACAGGGAGT, -0.885. Same read-out and setting: in the case of TTTATCTTTAAATTAAGCTGAG it was -0.626; in that of TTATCTTTAAATTAAGCTGAGC, -0.63. Same read-out and setting: under TTGATGACAATGTCAATGGGGT stands 0.314; under TTGATTGTAAACATGTTGGGTG, 0.885; under TATTTCTTCAACTTCTGCTGAC, 0.204. For the sequence TTCAACTTCTGCTGACTCCTTC, the sensor-assay potency score (higher = more potent) worked out at 0.711.

The target of a further assay is CDK9. Described as above. The settings on record: shRNA.
Regarding TCAAGTTGACCACATTCTCGTG, the sensor-assay potency score (higher = more potent) is -0.846. Take TGAAGGATCTTGATCTCCCGCA: the sensor-assay potency score (higher = more potent) was -0.0916. For ATCTCTGCCATGATGCACCCAG, the sensor-assay potency score (higher = more potent) was -0.791.

With TTGACCACATTCTCGTGTTTTA, the sensor-assay potency score (higher = more potent) was -0.499. Sequence TAGAAGCTGAAGGATCTTGATC gave a sensor-assay potency score (higher = more potent) of -0.488. Still for that read-out and setting: in the case of ATTCTCGTGTTTTAGAAGCTGA it was 0.181; in that of TTTCTGTGGATGTAGTAGAGGC, -0.227; in that of AAGTACTCGAACATGGACGTCA, 0.37. On the same count and under the same terms, under TTGTCGATGAGGTCCAGTGCGT stands -0.728; under TATACTACCCTTGCAGCGGTTA, -0.622.

The sequence TACCAGAGTGTCACCACACGGT came in with a sensor-assay potency score (higher = more potent) of 0.18. Still for that read-out and setting: under TTTTCCATCAGCACCTTCTTCA stands -0.28; under AACTTGACCAAAACATTGCTCA, -0.141; under TCTCGTATTTGGAAACTTCATC, -1.02.

For the sequence TACTCGAACATGGACGTCAGGT, the sensor-assay potency score (higher = more potent) is -0.285.

The sequence TATTTGGAAACTTCATCACAAA registered a sensor-assay potency score (higher = more potent) of -1.19. Same read-out and setting: under TTGATCTCCCGCAAGGCTGTAA stands -0.379. TCGAACACCAGGTATATACTAC showed a sensor-assay potency score (higher = more potent) of -0.813. Still for that read-out and setting: in the case of TTGAACACCTCCCCGAAGGTGC it was -0.836; in that of AAAACATTGCTCAACAGCCCAG, -1.38.
